Bioassay records (PubChem BioAssay)
HT1080 IDH1KD tx = kills HT-1080 cells with IDH1 knockdown; HT-1080 IDH1 knockdown viability, ATP luminescence, 48 h; Potency, µM (titrated, usually from 46.1 µM), most hits filed as cytotoxic; 360,000 tested, 2% active; AID 686971
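HT-1080-IDH1KD cells (IDH1 knocked down), 750/well in RPMI with 5% FBS, treated with compound 48 h at 37 degrees C. Viability by CellTiter-Glo luminescence, normalised to DMSO and no-cell wells; concentration-response curves classed.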
DT40 TDP1 no CPT = qHTS for Inhibitors of human tyrosyl-DNA phosphodiesterase 1 (TDP1): qHTS in cells in absence of CPT; DT40 Tdp1-/- hTDP1 cells, no CPT, ATP luminescence, 48 h; Potency, µM (titrated, usually from 46.2 µM), hits mostly inhibitors; 420,000 tested, 15% active; AID 686978, 2013; also: nearly all actives have a fitted effect of over 55% in size
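No-CPT arm: Tdp1-/-;hTDP1 DT40 cells (400/well) plus compounds, incubated ≥48 hr at 37 °C. Readout CellTiter-Glo luminescence.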
KB-V1 cytotox = kills drug-selected multidrug resistant KB-V1 cells | KB-V1 MDR cells viability, CellTiter-Glo, 72 h | Potency, µM (top dose mostly 46.1 µM), hits mostly cytotoxic | 400,000 tested, 3.4% active | AID 1347076; also: nearly all actives have a fitted effect of over 60% in size
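qHTS viability screen in drug-selected KB-V1 MDR cells: 72 h compound treatment at 37 degrees C, ATP luminescence end point.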
HT1080-NT tox = kills 2HG-producing HT-1080-NT fibrosarcoma cells | 360,000 tested, 1.6% active | Potency, µM (doses to about 46.1 µM), most hits filed as cytotoxic | HT-1080-NT fibrosarcoma viability, CellTiter-Glo ATP luminescence, 48 h;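 also: NT is the 2HG producing partner of a matched IDH1 knockdown line; nearly all actives have a fitted effect of over 55% in size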
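Viability by CellTiter-Glo luminescence after 48 h compound exposure at 37C of HT-1080-NT cells (750/well, RPMI, 5% FBS). % activity scaled between DMSO wells and medium-only wells, then curve-fitted and categorized by curve class.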
DT40 TDP1 CPT = DT40-hTDP1 cell growth loss with CPT; chicken DT40 Tdp1-/-;hTDP1 cells + 20 nM CPT, ATP luminescence, 48 h; Potency, µM (titrated, usually from 46.2 µM), usual class: inhibitors; 420,000 tested, 12% active; also: nearly all actives have a fitted effect of over 55% in size
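Chicken DT40 Tdp1-/- cells complemented with human TDP1, 400 cells/well, exposed to compounds plus 20 nM camptothecin for at least 48 h at 37 C; viability read as ATP content by CellTiter-Glo luminescence.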
KB-3-1 cytotox = kills parental KB-3-1 adenocarcinoma cells. KB-3-1 viability, CellTiter-Glo ATP luminescence, 72 h. Potency, µM (highest dose often 46.1 µM), hits mostly cytotoxic. 400,000 tested, 1.4% active. AID 1347075; also: nearly all actives have a fitted effect of over 60% in size
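Here the drug-naive KB-3-1 line serves as comparator for MDR sub-line selectivity; cells received compound titrations, 72 h at 37 °C, then CellTiter-Glo readout.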
Hits are given with their value; – = inactive; ? = inconclusive; · = no result shown; [ ] = another dose, or the depositor's remark. Shown are actives, neighbours in structure and some others; about 19% of the full set was active somewhere. Calls follow the shape of the dose curve; as a rule, active = well fitted curve in the direction sought with a large enough effect; inconclusive = small, poorly fitted or top-dose-only effect, or another doubt; inactive = no such curve, though single readings can be large; an effect the other way counts as inactive or inconclusive.

SMILES | HT1080 IDH1KD tx | DT40 TDP1 no CPT | KB-V1 cytotox | HT1080-NT tox | DT40 TDP1 CPT | KB-3-1 cytotox
Cc1c(C)c2ccc(OCC(=O)Nc3cccnc3)c(C)c2oc1=O | – | 18.4µM | – | – | ? | –
CCn1c(N2CCN(C(=S)Nc3ccc(OC)cc3)CC2)nc2ccccc21 | – | 15µM | ? | – | 15µM | –
CCOC(=O)COc1ccc(S(=O)(=O)N2CCN(c3ccccc3)CC2)cc1 | – | – | – | – | – | –
CC1CCc2sc(C(=O)OCC(=O)NC(C)C)cc2C1 (configuration not stated) | – | – | – | – | – | –
CCCCn1nc(C(=O)NCC(=O)Nc2c(C)cccc2C)c2ccccc2c1=O | – | ? | 1.64µM | – | ? | –
Cc1ccc(Cn2c(=O)n(Cc3ccco3)c(=O)c3sc4ccccc4c32)cc1 | · | ? | – | · | ? | –
Cc1ccc(C(=O)Nc2ccc3oc(-c4ccncc4)nc3c2)c(Cl)c1 | · | ? | – | · | – | –
N#Cc1ccc(-c2nc3c4ccccc4ccn3c2Cc2cccc(Cl)c2)cc1 | – | 18µM | – | – | 16µM | –
Cc1ccccc1OCCNC(=O)/C=C/c1ccc([N+](=O)[O-])cc1 | – | ? | – | – | – | –
Cc1nn(Cc2noc(C(=O)NCc3cccc(F)c3)n2)c(C)c1Br | · | – | – | · | – | –
N#C/C(=C\c1ccccc1)C(=O)N(c1ccccn1)C1CCCCC1 | ? | 18µM | – | ? | ? | –
CC(C)(C)C(=O)Nc1cc(-c2cccc(Br)c2)nn1-c1ccccc1 | · | 21µM | – | · | ? | –
CCOC(=O)c1ccc(-n2ccnc2)c(NC(=O)c2ccc(Cl)cc2)c1 | – | – | 15µM | – | – | –
CCN(c1ccccc1)S(=O)(=O)c1ccc(NC(=O)c2nc(SC)ncc2Cl)cc1 | · | 21µM | ? | · | 12µM | –
CCOC(=O)C1CCCN(C(=S)Nc2ccc(C)cc2C)C1 (configuration not stated) | – | – | 15µM | – | – | –
Cc1[nH]ccc2cc3nc4ccccc4c3cc12 | ? | 3.7µM | 10µM | 15µM | 5.2µM | ?
COc1ccc(OC)c(/C=C2\SC(=S)N(C(C(=O)O)c3ccccc3)C2=O)c1 (configuration not stated) | – | – | – | – | – | –
COC(=O)c1cc(S(=O)(=O)NCC2CCN(CCc3cccs3)CC2)cn1C | – | – | – | – | – | –
COc1ccc(/C=N/NC(=O)c2cccc([N+](=O)[O-])c2)cc1OC(=O)c1ccc(C)cc1 | – | ? | ? | – | ? | ?
CCOC(=O)c1c(C)oc2nc(C)nc(Nc3ccc(C)c(Cl)c3)c12 | · | – | – | · | – | –
Cc1ccc(S(=O)(=O)Nc2nc3ccccc3nc2N2CCN(c3ccccc3F)CC2)cc1 | – | – | – | – | – | –
CC(=O)c1ccc(NC(=O)C2CCN(S(=O)(=O)c3ccc4c(c3)CCCN4C(=O)C3CCC3)CC2)cc1 | · | ? | – | · | 11.6µM | –
CN(C)c1ccc(N=Cc2ccncc2)cc1 | · | 5.62µM | – | · | 6.31µM | –
CCc1nc2ccc(C(=O)NCCOc3ccc(OC)cc3)cn2c1N(CC)Cc1cccc(Br)c1 | ? | 21µM | ? | ? | 18µM | ?
Cc1nc2ccsc2c(=O)n1-c1cccc(Cl)c1 | – | – | – | – | – | –
Cc1c(Cc2ccccc2)c(NCCCO)n2c(nc3ccccc32)c1C#N | – | 16µM | ? | – | 21µM | –
COc1ccc(C(=O)NCCCOC(C)C)cc1OC1CCN(C(C)=O)CC1 | – | – | – | – | – | –
Cc1ccc(N2CCN(C(=O)c3nn(C)c4c3CS(=O)(=O)c3ccccc3-4)CC2)c(C)c1 | – | 21µM | ? | – | 18µM | –
